The full ranking holds about 39,000 sequences; the median of “fluorescence intensity (a.u.)” is about 4,300, and the highest 2% start at about 39,000. The list comes from a sample in which the highest values are over-represented; it also holds similar and randomly drawn sequences.
Each sequence was assayed against T1, OsSMF1 (Oryza sativa, UniProt Q6ZLB0 1-436) (assay: protein-binding microarray (RPBM); PBS, 2% BSA, 51.3 ng/ul salmon testes DNA, 50 uM zinc acetate, 200 nM TF, 25 C, 1 h; high values mean tight binding). Details: protein: recombinant; tags: N-terminal polyhistidine and DsRed monomer fusion (pET32a); chain copies: 2; label: CyDye5-dUTP incorporated in the synthesized complementary strand; 3' TTTTT single-stranded linker to array surface; dsDNA, one strand shown.
T1 sequence: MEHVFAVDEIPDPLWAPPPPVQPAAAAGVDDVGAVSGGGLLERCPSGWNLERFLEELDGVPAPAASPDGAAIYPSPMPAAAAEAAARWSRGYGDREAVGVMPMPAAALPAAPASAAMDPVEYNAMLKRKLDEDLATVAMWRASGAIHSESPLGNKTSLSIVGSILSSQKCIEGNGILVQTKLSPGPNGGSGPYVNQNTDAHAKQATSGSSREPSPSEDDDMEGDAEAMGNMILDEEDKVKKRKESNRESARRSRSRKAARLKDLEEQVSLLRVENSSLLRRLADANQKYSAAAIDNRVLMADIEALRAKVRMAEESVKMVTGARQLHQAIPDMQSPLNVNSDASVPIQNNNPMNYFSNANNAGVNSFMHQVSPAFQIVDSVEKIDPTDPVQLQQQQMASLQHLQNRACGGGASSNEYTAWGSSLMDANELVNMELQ
How it was run: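 Polyhistidine-tagged DsRed fusions of transcription factors, joined at the N-terminus, were expressed in E. coli BL21-CodonPlus and isolated on Ni–NTA. They were incubated at 200 nM for 1 h at 25 °C on a custom Agilent array, double-stranded and BSA-blocked, in PBS with 2% BSA, salmon testes DNA and 50 µM zinc acetate. The binding signal is per-feature fluorescence intensity (arbitrary units) read on an Axon 4000B scanner after washing.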
“CCCATGGCGTGCCACTCCGGCGGTCCGGCCGCCACGTCAGCGGAGTCACCTAGTGCAG” was tested, and the binding signal was 38500 fluorescence intensity (a.u.). In the case of “AATCTATGCATATATATATATATATATATGTCTAGATTCACGGAGTCACCTAGTGCAG”, the binding signal is reported as 3240 fluorescence intensity (a.u.). For “AAGAAAATCTCCTGTCTCAGTCTCCTCCGCTCCTTGCGCCCGGAGTCACCTAGTGCAG”, the binding signal was 54400 fluorescence intensity (a.u.). In the case of “GTAGACGAAGACCTGGCAAGTCCTTGGGCTTAAATCTCACCGGAGTCACCTAGTGCAG”, the binding signal is reported as 17800 fluorescence intensity (a.u.). In the case of “CCGGAAAATCTATCTGTGCTTATAAATAGCCATTATCCAACGGAGTCACCTAGTGCAG”, the binding signal is reported as 57400 fluorescence intensity (a.u.). In the case of “GCATGTAGCTATGCAGCCATCCACGTCACTCCTTGCGTACCGGAGTCACCTAGTGCAG”, the binding signal is reported as 31800 fluorescence intensity (a.u.). In the case of “CGCGGTCGACCCACCGTCTGCCACGTCAGCTTGCTGCCCACGGAGTCACCTAGTGCAG”, the binding signal is reported as 25600 fluorescence intensity (a.u.). “CTCACCACCACCGTCGTCATCGTCGTCGTCACCCTCCTCCCGGAGTCACCTAGTGCAG” was tested, and the binding signal was 6620 fluorescence intensity (a.u.). “CGGATTCTCGTCGGCTTCGGCGACCGGAAGAGGAGAGGAGCGGAGTCACCTAGTGCAG” was tested, and the binding signal was 3230 fluorescence intensity (a.u.). For “TGAACCTCGAAGATGCAAATATGTAGTAGTACGTAGGTCCCGGAGTCACCTAGTGCAG”, the binding signal was 3310 fluorescence intensity (a.u.). For “TGCCAATGTTCCAATTGGTGTTGTCATCTTTGGGTTACCACGGAGTCACCTAGTGCAG”, the binding signal was 14100 fluorescence intensity (a.u.). In the case of “ACCTCCTCCACCTCCATGGCTCACCACCACGTACAGCAAACGGAGTCACCTAGTGCAG”, the binding signal is reported as 3360 fluorescence intensity (a.u.). “CGAATCTTTTGAGCCTAATTAATCTATCATTAGCACATGTCGGAGTCACCTAGTGCAG” was tested, and the binding signal was 3170 fluorescence intensity (a.u.). With “TTGGAATGCTGAAATTATTAGGGGACTATTCAAATTGATGCGGAGTCACCTAGTGCAG” the binding signal was 39200 fluorescence intensity (a.u.). For “AGTGGTGGAGAAGGAGAGGAGAGGCAGAGAGAATGAGGAGCGGAGTCACCTAGTGCAG”, the binding signal was 3240 fluorescence intensity (a.u.). In the case of “AGCATGCACCTTGATCACGGGAACGAGCTAGCGAGAGGCACGGAGTCACCTAGTGCAG”, the binding signal is reported as 3720 fluorescence intensity (a.u.). With “CAAACAAGGACCGTAGACACTCTAACCAACCCCAATAACACGGAGTCACCTAGTGCAG” the binding signal was 31300 fluorescence intensity (a.u.). With “TGTGGTGTGTGTGTGGCTGAAACCGCGAGGCCGCCGCGAGCGGAGTCACCTAGTGCAG” the binding signal was 3440 fluorescence intensity (a.u.). With “GGGCTCCATAATAGAGTGCCACACTAGCATGTTACGATATCGGAGTCACCTAGTGCAG” the binding signal was 3510 fluorescence intensity (a.u.). In the case of “GAACGGAACGCAACGTGCGGAGAGAGAGCGAGAGAGAAGCCGGAGTCACCTAGTGCAG”, the binding signal is reported as 30600 fluorescence intensity (a.u.). “GTTGACCCGCAGTTCCCCTTTGTTTTCCACGTGTTTCTTCCGGAGTCACCTAGTGCAG” was tested, and the binding signal was 7790 fluorescence intensity (a.u.). With “GAAACGATGGTTTGAGTACTGACTTGGCAATGCTGGTCATCGGAGTCACCTAGTGCAG” the binding signal was 6280 fluorescence intensity (a.u.). “GCCGATCCCCGAGGAGGGCGGCGACGTGGAAGGGGAGGGCCGGAGTCACCTAGTGCAG” was tested, and the binding signal was 4090 fluorescence intensity (a.u.). In the case of “TTGGGCGAGGTAGAGGCGGCGCCGGTGTCATCACCGTCGTCGGAGTCACCTAGTGCAG”, the binding signal is reported as 5140 fluorescence intensity (a.u.). “CCCAGCCCGGCGTCCCCTTCTCGGCTTCCTCCTCCACCATCGGAGTCACCTAGTGCAG” was tested, and the binding signal was 4100 fluorescence intensity (a.u.). For “CTCCTTGGCCCGTTTGGTCTCTGTGTGGGTTGGTAAAGACCGGAGTCACCTAGTGCAG”, the binding signal was 3330 fluorescence intensity (a.u.). “GCAGGGCAGGCTGACAGCTCATCTTCTCAGAGGATCCGATCGGAGTCACCTAGTGCAG” was tested, and the binding signal was 5100 fluorescence intensity (a.u.). In the case of “GATCGACGGCGACGCCCCTGGAAGGAGCGGAATAGACCACCGGAGTCACCTAGTGCAG”, the binding signal is reported as 46700 fluorescence intensity (a.u.). In the case of “GGGAGGACGAAGGAACGCCAATACCGACATTGCTCAAGCTCGGAGTCACCTAGTGCAG”, the binding signal is reported as 65300 fluorescence intensity (a.u.). In the case of “TCTTCTGAATGCTCACAATGACGCCATCCTCATCAGCCGCCGGAGTCACCTAGTGCAG”, the binding signal is reported as 4480 fluorescence intensity (a.u.). In the case of “GATCGAGCGGCAGGCCAGCAGTAACCTGGCCGAGAAGTTGCGGAGTCACCTAGTGCAG”, the binding signal is reported as 64500 fluorescence intensity (a.u.). For “GCCGCTGCACCGCCCCAGCCTCCTCCTCCCCACCGATGCCCGGAGTCACCTAGTGCAG”, the binding signal was 3150 fluorescence intensity (a.u.). In the case of “CGGCATTATATACTAAAGAAAATGGAGGGAGTAGGAATCACGGAGTCACCTAGTGCAG”, the binding signal is reported as 28700 fluorescence intensity (a.u.). With “GGGCCAAATTTTATCGAGAAGATTAGACACGAGTATGGGCCGGAGTCACCTAGTGCAG” the binding signal was 47600 fluorescence intensity (a.u.). With “GGGTGAGTGTGTGTTGTGCGTTGTGAGTGTGTATGTGTTTCGGAGTCACCTAGTGCAG” the binding signal was 3730 fluorescence intensity (a.u.). With “TGTCAGTTGGCGAGGGATGCACTGATGACTATGCTAGTGCCGGAGTCACCTAGTGCAG” the binding signal was 4860 fluorescence intensity (a.u.). With “CATTCTCCTTCTCTCTCGTACGGCTAGAGGTTGAAGACGACGGAGTCACCTAGTGCAG” the binding signal was 3760 fluorescence intensity (a.u.). With “GTGCCTGCTCGATCGAGTCGTGGCGGCGGCGGAGTCAACTCGGAGTCACCTAGTGCAG” the binding signal was 3370 fluorescence intensity (a.u.). In the case of “TCATACTGCCATCATACCATCCTACAATAGACAAATTTAACGGAGTCACCTAGTGCAG”, the binding signal is reported as 54300 fluorescence intensity (a.u.). “TGCTGCCTTTATCATCACCAAGAGCCACTACCTTGCCTTACGGAGTCACCTAGTGCAG” was tested, and the binding signal was 4370 fluorescence intensity (a.u.). “CACCCGCCGCTGCTCTGCCTACTCGCCGGCCACCTCCTCACGGAGTCACCTAGTGCAG” was tested, and the binding signal was 3720 fluorescence intensity (a.u.). With “AGTTCTACTTGAGTTATGTAATGAATCACAATGCCTTCATCGGAGTCACCTAGTGCAG” the binding signal was 53400 fluorescence intensity (a.u.). With “TAGCAAGAGACCTTGTTGAGCATGTCATCAATGTCAAGTGCGGAGTCACCTAGTGCAG” the binding signal was 4150 fluorescence intensity (a.u.). For “TCCTCCAGATGTTACAGTCTCCGAATTTCAGTGATGTCACCGGAGTCACCTAGTGCAG”, the binding signal was 11800 fluorescence intensity (a.u.). With “TCGCCCGCGCCCACTGACACGTGGGGCCCGGCACGTGGGCCGGAGTCACCTAGTGCAG” the binding signal was 11500 fluorescence intensity (a.u.). For “GTTTTGGAGGGCGGTTTTGCTGACGTGGCGCTGACATGGCCGGAGTCACCTAGTGCAG”, the binding signal was 32800 fluorescence intensity (a.u.). For “GTATCCATATATCCGATATGACACGCCAAAACTTTACACCCGGAGTCACCTAGTGCAG”, the binding signal was 4870 fluorescence intensity (a.u.). In the case of “AGATTTTGGGTGTGTTTGGTTGCTTGCATTGTTTTAGTCTCGGAGTCACCTAGTGCAG”, the binding signal is reported as 3300 fluorescence intensity (a.u.). “AAAGAATGACGATATGATGTGAGAAGTTTGTGAAGACTTGCGGAGTCACCTAGTGCAG” was tested, and the binding signal was 41100 fluorescence intensity (a.u.). “CACATCGTTGCCAATGTTGCCACGTACCAAGGTCATATGGCGGAGTCACCTAGTGCAG” was tested, and the binding signal was 9400 fluorescence intensity (a.u.). In the case of “CCCACATCGCTCCGCGTCATTAGATTTAGCACTTTATCTTCGGAGTCACCTAGTGCAG”, the binding signal is reported as 5240 fluorescence intensity (a.u.). For “CAGCAGCAACGAAATCAGAACGAGGCGCAGGAAGAAGAAACGGAGTCACCTAGTGCAG”, the binding signal was 28000 fluorescence intensity (a.u.). In the case of “TTGAGCAGCCTCCCTTCCCCGGCGAGCAGCCCCGCCGCCGCGGAGTCACCTAGTGCAG”, the binding signal is reported as 3720 fluorescence intensity (a.u.). In the case of “GAATTTATGGTTGAATACTTAACTTAAAATCCAAGGAACCCGGAGTCACCTAGTGCAG”, the binding signal is reported as 3220 fluorescence intensity (a.u.). “TTCACATCGTTGCAATAAATAATTATACCACTACTTCATACGGAGTCACCTAGTGCAG” was tested, and the binding signal was 24800 fluorescence intensity (a.u.). “ACCAGTCCCAAATCAAACAGTCCTACTAGTTGCATTTTGTCGGAGTCACCTAGTGCAG” was tested, and the binding signal was 47200 fluorescence intensity (a.u.).

Source: paper PMC7819943, “Rice protein-binding microarrays: a tool to detect cis-acting elements near promoter regions in rice”
